FEN1 inh – blocks human flap endonuclease 1 | P39748 | Recombinant FEN1 flap cleavage, fluorescence, 15 min | Potency, µM (top dose mostly 114 µM), actives largely listed as inhibitors | 0.35% of 390,000 active | AID 588795; further: nearly all actives have a fitted effect of over 65% in size
Target sequence (P39748 whole entry, looked up): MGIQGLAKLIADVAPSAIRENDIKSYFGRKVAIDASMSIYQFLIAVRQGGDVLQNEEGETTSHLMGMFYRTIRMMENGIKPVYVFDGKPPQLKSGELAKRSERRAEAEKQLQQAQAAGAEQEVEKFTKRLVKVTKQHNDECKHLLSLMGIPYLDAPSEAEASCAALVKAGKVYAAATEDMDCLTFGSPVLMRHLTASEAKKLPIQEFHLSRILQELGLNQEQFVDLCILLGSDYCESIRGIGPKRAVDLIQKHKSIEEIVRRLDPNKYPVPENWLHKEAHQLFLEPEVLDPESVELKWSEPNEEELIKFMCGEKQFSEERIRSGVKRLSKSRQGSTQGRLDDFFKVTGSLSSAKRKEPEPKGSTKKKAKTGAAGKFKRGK
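Enzyme 10 nM, 15 min RT preincubation with compound; start with substrate 50 nM final; reads at 0 and 15 min; qHTS titration, four-parameter Hill fit.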
TCR act – T cell receptor activation; Potency, µM (doses to about 9.22 µM), hits mostly activators; 330,000 tested, under 10 active; primary human leukocytes, anti-CD3, IL-2 HTRF, 48 h
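Compounds are tested in HTS on primary human leukocytes co-incubated with a-CD3 beads for 48 hr. IL-2 output is measured by time-resolved FRET.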
VDR inh – inhibitors of human vitamin D receptor | VDR-SRC2-3 peptide fluorescence polarization, 2 h | P11473 | 0.93% of 400,000 active | Potency, µM, usual class: inhibitors
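Fluorescence polarization assay of small-molecule disruption of VDR binding to coregulator peptide SRC2-3. Compounds and controls pin-transferred, then read after 2 h incubation at ambient room temperature.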
WRN inhibitor – inhibitors of human WRN helicase; WRN helicase unwinding, fluorescent forked duplex, kinetic; Potency, µM (highest dose often 114 µM), actives largely listed as inhibitors; 0.46% of 360,000 active; AID 651768; further: nearly all actives have a fitted effect of over 55% in size
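Fluorescence dequenching readout, ex 525 nm/em 598 nm, kinetic mode: forked duplex DNA (100 nM final) with adjacent fluorophore and quencher unwound by WRN (20 nM final) with 2 mM ATP. Compound preincubation 15 min, room temperature.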
PI5P4Ka inh – blocks human PI5P4K alpha kinase activity; PI5P4Kalpha enzyme, ADP-Glo luminescence, 60 min; hits give low values; max response, %; 1.2% of 330,000 active; active means max response of -50% or lower; inconclusive means between -30% and -50%; inactive means -30% or higher; further: value at the top dose of about 77 µM
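Compounds were pin-transferred onto PI5P4Kalpha and substrate in HEPES pH 7.4 buffer with EGTA, CHAPS and 5% DMSO. ATP (5 microM final) started the reaction, which ran 60 minutes at room temperature before ADP-Glo detection.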
PLK1 PBD block – PLK1 (human) polo-box domain binding inhibition. AID 720504. Plk1 PBD binding of FITC phosphopeptide, fluorescence polarization. Potency, µM, most hits filed as inhibitors. 2.8% of 360,000 active. P53350; further: series mostly up to about 57 µM; nearly all actives have a fitted effect of over 65% in size
Numbers stand for hits; 0 = inactive; ? = inconclusive; - = no result given; [ ] = another dose, or the depositor's remark. A selection: hits, their analogues and other compounds. The true share with any hit is near 3.7%. Unless noted, the call rests on the fitted dose curve; in most records, active means well fitted curve in the direction sought with a large enough effect; inconclusive means small, poorly fitted or top-dose-only effect, or another doubt; inactive means no such curve, though single readings can be large; an effect the other way counts as inactive or inconclusive.

SMILES | FEN1 inh | TCR act | VDR inh | WRN inhibitor | PI5P4Ka inh | PLK1 PBD block
O=C(O)CC/C(=C\c1ccccc1[N+](=O)[O-])c1nc2ccccc2s1 | 0 | 0 | 0 | 0 | 0 | 0
C=CCNC(=O)c1cc(Cl)cc(Cl)c1 | 0 | 0 | ? | 0 | 0 | 30µM
CCc1ccc(CNC(=O)CN2C(=O)c3cccnc3Oc3ccc(C)cc32)cc1 | 0 | - | 0 | - | - | -
COc1ccc(/C=C2\C(=O)OCc3cc(OC)c(OC)cc32)cc1OC | 0 | 0 | 0 | 0 | 0 | 0
COc1cccc(N2CCN(C(=O)c3ccc(CS(=O)c4ccccc4Cl)o3)CC2)c1 (configuration not stated) | 0 | 0 | ? | 0 | 0 | 0
OCCN1CCN(CC(O)COCCOc2ccc(Br)cc2)CC1 (configuration not stated) | 0 | 0 | 18µM | 0 | 0 | 11µM
Cc1cc(C)cc(NC(=O)CCCn2c3ccccc3c(=O)c3ccccc32)c1 | 0 | - | 0 | - | - | -
c1ccc(-c2nnc(NC3=NCCC3)o2)cc1 | 0 | 0 | 0 | 0 | 0 | 23.8µM
CCC(C(=O)NC1CC1)n1nc(C)c2c(C)n(-c3ccc(C)cc3)nc2c1=O (configuration not stated) | 0 | 0 | 0 | 0 | 0 | 0
CCCCn1cnc2cc(NCc3ccccc3Cl)ccc21 | 0 | - | 0 | - | - | -
c1cncc(-c2nn3c(Cn4cnc5ccccc54)nnc3s2)c1 | 0 | 0 | 0 | 0 | - | 4.7µM
Cc1ccccc1S(=O)(=O)Cc1ccc(C(=O)NC2CCCCC2)o1 | 0 | 0 | 0 | 0 | 0 | 21µM
Cc1ccccc1N(CC(=O)Nc1ccccc1C(=O)O)S(C)(=O)=O | 0 | 0 | 0 | 0 | - | 0
COc1cccc(CNC(=O)CCN2C(=O)[C@@H]3Cc4ccccc4CN3C2=O)c1 | 0 | 0 | ? | 0 | 0 | 27µM
Fc1ccc2c(c1)c1n[nH]c(=S)nc1n2CCc1ccccc1 | 0 | 0 | ? | 0 | 0 | 21µM
O=C(Cn1cc(S(=O)(=O)Cc2cccc(Cl)c2)c2ccccc21)Nc1ccccc1Cl | 0 | - | 0 | - | - | -
CC[C@H](C)[C@H](NC(=O)[C@H](CC(C)C)NC(=O)[C@H](CC(N)=O)NC(=O)[C@@H](NC(=O)[C@@H](N)Cc1ccc(O)cc1)[C@@H](C)CC)C(=O)N[C@@H](Cc1ccc(O)cc1)C(=O)N[C@@H](CCCN=C(N)N)C(=O)N[C@@H](CC(C)C)C(=O)N[C@@H](CCCN=C(N)N)C(=O)N[C@@H](Cc1ccc(O)cc1)C(N)=O | - | - | 0 | - | - | -
COc1ccc(CCNC(=O)CSc2ccsc2[N+](=O)[O-])c(OC)c1 | 0 | 0 | 0 | 0[11.6 µM] | -57.2 | 0
CCOc1ccccc1OC(=O)c1cc2ccccc2oc1=O | 0 | 0 | ? | 0 | 0 | 21µM
O=C(Nc1cccc(C(F)(F)F)c1)c1cc(-c2ccc(Cl)s2)nc2ccccc12 | 0 | - | 0 | - | - | -
CCN(c1ccccc1)S(=O)(=O)c1csc(C(N)=O)c1 | 0 | 0 | 0 | 0 | 0 | 27µM
CC(=O)c1ccc(NC(=O)C2C3C=CC(C3=C(c3ccccc3)c3ccccc3)C2C(=O)O)cc1 (configuration not stated) | 0 | 0 | 0 | 0 | 0 | 42µM
CCOc1ccccc1NC(=O)C(=O)/C=C(\O)c1cc(OC)ccc1OC | ? | - | ? | 0 | 0 | 21.2µM
CCOC(=O)c1ccc(-c2ccc3[nH]c4ccccc4c(=O)c3c2)cc1F | 0 | 0 | 0 | 0 | 0 | 0
CC(C)(C)n1ncc2c(=O)n(Cc3ccccc3F)cnc21 | 0 | - | - | - | - | -
SMILES | FEN1 inh | TCR act | VDR inh | WRN inhibitor | PI5P4Ka inh | PLK1 PBD block
Brc1ccc(/C=C2\C=Cc3ccccc32)cc1 | 0 | - | - | - | - | -
O=C(Nc1nnc(Cc2ccc([N+](=O)[O-])cc2)s1)c1ccc2c(c1)OCO2 | 0 | 0 | 0 | 0 | 0 | 0
COc1ccc(C2NC(=O)NC(C)=C2C(=O)Nc2cc(C)cc(C)c2)c(OC)c1 (configuration not stated) | 0 | - | 0 | - | - | -
C=CCNC(=O)C1CC(=O)N(c2ccc(Br)cc2)C1 (configuration not stated) | 0 | 0 | 0 | 0 | 0 | 0
N#C/C(=C/c1ccc(-c2ccc(S(N)(=O)=O)cc2)o1)c1nc2ccccc2s1 | 0 | 0 | 0 | 0 | -53 | 0
CCN(C(=O)Cn1cc(C(=O)c2ccc(F)cc2)c(=O)c2ccc(C)nc21)c1cccc(C)c1 | 0 | - | 0 | - | - | -
Cc1cc(N2C(=O)C(O)=C(C(=O)c3cc4ccccc4o3)C2c2ccc([N+](=O)[O-])cc2)no1 (configuration not stated) | 0 | 0 | 0 | 0 | ? | 38µM
O=C(O)C(Cc1ccccc1)n1cccc1 (configuration not stated) | 0 | 0 | 0 | 0 | 0 | ?
O=c1c2ccccc2sc2c(CO)ccc(NCCN3CCCCC3)c12 | 40µM | 0 | 0 | 0[11.6 µM] | 0 | 0
CCCn1nc([N+](=O)[O-])c(C(C#N)c2nc3ccccc3o2)c(Cl)c1=O (configuration not stated) | 0 | 0 | ? | ? | ? | 30µM
CCCCOc1ccc(/C=C/C(=O)Nc2ccc(C(N)=O)cc2)cc1 | 0 | 0 | 79µM | 0 | 0 | 0
CCn1c2ccccc2c2cc(NC(=O)C(=O)N3CCOCC3)ccc21 | 0 | 0 | 0 | 0 | 0 | 21.2µM
CC[C@H](C)[C@H](NC(=O)[C@@H](NC(=O)CNC(=O)[C@@H](N)CC(C)C)[C@@H](C)O)C(=O)N1CCC[C@H]1C(=O)NCC(=O)O | - | - | 0 | - | - | -
CCOc1ccc(C2c3c(oc4ccccc4c3=O)C(=O)N2Cc2ccc3c(c2)OCO3)cc1 (configuration not stated) | 0 | - | 0 | - | - | -
Cc1ccc(/C=C/C(=O)c2ccccc(=O)c2O)cc1C | 0 | 0 | 45µM | 0 | 0 | 30µM
O=C(NNC(=O)C1CCC1)c1ccc(Cl)cc1 | 0 | 0 | 0 | 0 | 0 | 0
COc1ccc(CC(=O)NNc2ncnc3c2cnn3Cc2ccccc2)cc1OC | 0 | 0 | 0 | 0 | 0 | 27µM
C=CCNC(=O)C(C#N)c1nc2ccccc2nc1N1CCCCCC1 (configuration not stated) | ? | 0 | 0 | 0 | 0 | 0
O=C1c2ccccc2C(=O)N1CCSc1n[nH]c(=S)s1 | 0 | 0 | ? | 0 | -77 | 0
